The structures appear in SMILES notation. Screen size: about 360,000 compounds; about 4,600 (1.3%) were called active. This is one part of a sample in which actives are shown more often than they occur. Unmarked numbers belong to inactive results.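 The calls were made as follows: active = percent inhibition above its own plate's cutoff, namely the mean of that plate's compound wells plus 3 SD; inactive = the rest.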

This experiment deals with Muscarinic acetylcholine receptor M1 (Homo sapiens) (UniProt P11229). Kind of experiment: CHRM1 blockers of acetylcholine calcium response – CHO-K1 cells, Fluo-8 calcium fluorescence, 1536-well, primary screen (AID 588852).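 Also: peak over basal fluorescence ratio during 140 s after agonist addition; 0% = ACh EC80 plus DMSO and 100% = DMSO alone without agonist.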 To be noted: CHO-K1 hM1, Fluo-8 calcium fluorescence, ACh EC80 antagonist; at 3 µM; active compounds read high.
Muscarinic acetylcholine receptor M1 (Homo sapiens), sequence (P11229 whole entry, looked up): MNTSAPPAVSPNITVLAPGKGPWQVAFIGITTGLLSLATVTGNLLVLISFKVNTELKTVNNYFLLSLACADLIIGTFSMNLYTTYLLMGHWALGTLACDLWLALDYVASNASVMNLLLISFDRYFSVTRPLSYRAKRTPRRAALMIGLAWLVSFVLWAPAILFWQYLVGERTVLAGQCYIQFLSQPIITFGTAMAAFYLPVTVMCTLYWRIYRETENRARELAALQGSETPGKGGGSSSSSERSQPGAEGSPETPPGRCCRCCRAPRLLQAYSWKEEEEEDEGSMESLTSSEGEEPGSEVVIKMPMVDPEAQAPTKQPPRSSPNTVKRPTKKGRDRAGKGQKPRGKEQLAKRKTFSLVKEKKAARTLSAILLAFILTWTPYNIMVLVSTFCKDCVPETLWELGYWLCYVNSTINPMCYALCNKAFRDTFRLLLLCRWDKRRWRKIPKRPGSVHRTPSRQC
Broadly, the inhibition is the change of the read-out against control, counted positive when it falls. As for `COc1ccc(-n2nnnc2C(c2cccc3ccccc23)N2CCC(n3c(=O)[nH]c4ccccc43)CC2)cc1` (stereo not given), the inhibition is 103% (active).

Turning to `COC(=O)C1=C(c2ccccc2OCc2ccccc2)C[C@@H]2CC[C@H]1N2C(=O)NCc1ccc(OC)cc1`, the inhibition was 18.3%.

Turning to `CCOC(=O)CNC(=O)N1Cc2cc(N3CCCCC3)ccc2-n2nncc2C1`, the inhibition is -0.57%.

For `O=c1[nH]c2ccccc2n1C1CCN(C(c2ccnc3ccccc23)c2nnnn2Cc2ccccc2)CC1` (stereo not given), the inhibition was 4.78%. As to `Cn1c(O)c(C(=Nc2ccc(F)cc2)c2ccccc2)c(=O)n(C)c1=O`, the inhibition was -7.87%.

Turning to `O=C(NC1CCCCC1)N1Cc2cc(N3CCCCC3)ccc2-n2nncc2C1`, the inhibition is 6.05%. For `c1ccc(C(CN2CCCCC2)c2ccccc2)cc1`, the inhibition is 50% (active). With `Cc1cc(=O)oc2c(C)c(OCC(=O)N3CCN(Cc4ccc5c(c4)OCO5)CC3)ccc12`, the inhibition is -1.03%.

As for `CC(=NCc1ccc2c(c1)OCO2)c1c(O)[nH]c(=O)[nH]c1=O`, the inhibition was -24.2%. As to `CCN(CC)P(=O)(Oc1cccc(C)c1)N(CC)CC`, the inhibition was -22.1%. As for `COc1cccc(C(=O)N2C[C@H]3C[C@@H](C2)c2cccc(=O)n2C3)c1`, the inhibition is -17.6%. In the case of `CCCCCCCCCCCCn1ccc(=N)cc1`, the inhibition was 89.2% (active). In the case of `O=C(c1cc2nc(-c3ccccc3)cc(-c3ccccc3)n2n1)N1CCC2(CC1)OCCO2`, the inhibition was -31%.

Turning to `C=CCN1C(=O)NC(=O)/C(=C/c2ccc(OCC(=O)Nc3ccc(C)cc3)cc2)C1=O`, the inhibition is -8.3%.

With `COC(=O)C1=C(c2ccccc2)C[C@@H]2CC[C@H]1N2C(=O)N1CCCCC1`, the inhibition is -1.18%. Turning to `COc1ccc(C(=O)C2CCCN(Cc3ccc(C)s3)C2)cc1OC` (stereo not given), the inhibition was 52.6% (active). The figure for `c1ccc(CCN2CCC3(CC2)OCCO3)cc1` is -10%; for `CSc1nc2ccc(C)cc2c(=O)n1-c1cccnc1` it is -6.09%.

In the case of `COC1C(O)C(C)OC(OC2CCC3(C=O)C(CCC4C3CCC3(C)C(C5=CC(=O)OC5)CCC43O)C2)C1O` (stereo not given), the inhibition was -8.54%. The figure for `CC(C)(C)[C@]1(O)C[C@@H]2OC(=O)C[C@@]23C(=O)O[C@@H]2OC(=O)[C@H](O)[C@]213` is -3.8%; for `Cc1ccsc1C(=O)C1CCCN(Cc2ccc(O)cc2)C1` (stereo not given) it is 7.02%; for `NC(=O)Nc1cccc(C(F)(F)F)c1` it is -7.02%. In the case of `CCOC(=O)C1SC2(C(F)(F)C(F)F)CC1(O)c1c(c(OC)c3occc3c1OC)O2` (stereo not given) it was 46.3% (active). With `COC(=O)C1=C(c2cccc(OCc3ccccc3)c2)C[C@@H]2CC[C@H]1N2C(=O)NNCc1ccccc1`, the inhibition was 18.8%. `O=C(Cc1ccccc1)N1CCN(C2CCCCCC2)CC1`: the inhibition was -0.63%.

`O=C(OCCN1CCOCC1)C1(c2ccccc2)CCCC1`: the inhibition is 35.5% (active). The figure for `Clc1ccc2nc3c(c(-c4ccccc4)c2c1)CNCC3` is 5.52%; for `OC(CNC1CCCCC1)c1ccccc1` (stereo not given) it is -2.05%. The figure for `COc1cccc(C(c2nnnn2-c2ccc3c(c2)OCCO3)N2CCC3(CC2)C(=O)NCN3c2ccccc2)c1OC` (stereo not given) is -16.2%; for `CCOP(=O)(OCC)C(NC(=O)NC)C(N)=O` (stereo not given) it is -7.67%.

Consider `Cc1cc(OCc2cc(C(=O)O)oc2C)c2c3c(c(=O)oc2c1)CCCC3`, for which the inhibition was -3.16%. Consider `O=C(COc1ccc2ccccc2c1)N1CCN(Cc2ccncc2)CC1`, for which the inhibition was 14.5%. In the case of `O=C(N/N=C/c1c(O)n(C2CC2)c(=S)[nH]c1=O)c1ccccc1`, the inhibition is -8.31%. The figure for `COc1ccc(C2NCc3ccc4c(c3-n3cccc32)OCO4)cc1OC` (stereo not given) is -9.71%; for `CC(C)Oc1cccc(C(=O)C2CCCN(C3CCOCC3)C2)c1` (stereo not given) it is 62.5% (active). In the case of `CCOc1cccc(=NC2CCCCC2)c2c(C)[nH]c(C)c12` it was -4.64%; in that of `COC(=O)C1=C(c2ccc(-c3ccccc3)c(F)c2)C[C@@H]2CC[C@H]1N2C(=O)NCc1ccc(F)cc1`, 1.14%; in that of `CC(C(=O)Nc1ccc(Cl)cc1Cl)N1CC=C(c2ccccc2)CC1` (stereo not given), 18.7%. In the case of `O=C(Nc1cccc(OC(=O)N2CCCCC2)c1)N1CCOCC1` it was 12.4%; in that of `CC1CCCN1CCC(C(N)=O)(c1ccccc1)c1ccccc1` (stereo not given), 98.5% (active); in that of `COC(=O)CN1C(=O)C2(C(C(=O)OC)=C(N)Oc3ccccc32)C2=C1CC(C)(C)CC2=O` (stereo not given), -6.88%. Regarding `Cc1nn(Cc2ccccc2Cl)c(Cl)c1C(=O)OC(C(=O)NC(N)=O)C(C)C` (stereo not given), the inhibition was -7.79%. The figure for `Cc1ccc(CN2CCCC(C(=O)c3ccc4c(c3)OCO4)C2)cc1C` (stereo not given) is 84.4% (active); for `CCn1cc(CN2CCCC(C(=O)c3cccc(C(F)(F)F)c3)C2)cn1` (stereo not given) it is 30.8%. In the case of `CCOC(=O)C1(Cc2ccc(Cl)cc2)CCN(C(C)CCn2cccn2)CC1` (stereo not given) it was 22.2%; in that of `COC(=O)C(c1ccccc1)N1CCCCCC1` (stereo not given), -0.1%; in that of `CCOC(=O)C1(c2ccccc2)CCN(CC(O)c2ccc(NC(C)=O)cc2)CC1` (stereo not given), -8.72%.

Consider `CCOc1ccc(CN(CCCl)CCCl)cc1C(=O)OC`, for which the inhibition is -7.91%. For the compound `CC(C)Nc1nc(Cl)nc(NC(C)C)n1`, the inhibition is -4.88%. Regarding `CSc1ccc(C(=O)C2CCCN(Cc3ccn[nH]3)C2)cc1` (stereo not given), the inhibition is 62.7% (active).

For `CC12CCC3C(CCC4CC(=O)CCC43C)C1CC(=NO)C2=O` (stereo not given), the inhibition is -2.57%.

On to `COc1cccc(CN2CCCC(C(=O)c3ccccc3SC)C2)c1O` (stereo not given), for which the inhibition is 23.3%. `CC(CC(C#N)(c1ccccc1)c1ccccc1)N1CCCCC1` (stereo not given): the inhibition is 75.2% (active). In the case of `COc1cc(C(=O)N2Cc3ccc(Br)cc3-n3nncc3C2)cc(OC)c1OC` it was 1.07%; in that of `CCCCC(=O)N/N=C/c1c(O)n(CC)c(=S)n(CC)c1=O`, -7.53%. On to `CCCC[N+]1(C)C2CC(OC(=O)C(CO)c3ccccc3)CC1C1OC12` (stereo not given), for which the inhibition was 85.3% (active). In the case of `COc1ccc(-c2nc(CS(=O)CC(=O)N3CCC4(CC3)OCCO4)c(C)o2)cc1` (stereo not given) it was -12.6%. In the case of `S=C(NCCc1ccccc1)N1Cc2cc(N3CCOCC3)ccc2-n2nncc2C1` it was -7.43%; in that of `Cc1ccc2c(c1)C1CN(C)CCC1N2C(=O)Cn1nnc(-c2ccccc2F)n1` (stereo not given), 5.84%.

Take `CC(=O)NCC1=C(c2ccc3ccccc3c2)C[C@@H]2CC[C@H]1N2Cc1ccco1`: the inhibition was -9.51%. On to `CSCCC(c1nnnn1C(C)(C)C)N1CCC(n2c(=O)[nH]c3ccccc32)CC1` (stereo not given), for which the inhibition was -5.89%. In the case of `CC1CCCCN1Cc1cccnc1` (stereo not given) it was 3.5%. The figure for `CC[N+]1(C)CCCC(OC(=O)C(O)(c2ccccc2)c2ccccc2)C1` (stereo not given) is 97.3% (active); for `O=c1[nH]c2ccccc2n1C1CCN(C(c2ccccc2)c2nnnn2Cc2ccccc2)CC1` (stereo not given) it is -3.28%; for `CC1(C)C(c2ccccc2)=NC(c2cccnc2)=[N+]1[O-]` it is -21%.

For the origin of these results see PubChem BioAssay AID588852 (The Scripps Research Institute Molecular Screening Center, 2011).
